Compound activity deposited in PubChem BioAssay by National Center for Advancing Translational Sciences (NCATS).
Most compounds without a hit are left out; they make up all but 5.4% or so of the library.
VACV mCherry inh – qHTS for Stage-Specific Inhibitors of Vaccinia Orthopoxvirus: mCherry Reporter Primary qHTS. 0.63% of 310,000 active. Potency, µM (top dose mostly 36.5 µM), inactives show at the top dose activity change, negative = inhibition, usual class: inhibitors. Vaccinia virus mCherry reporter infection, fluorescence. AID 720579, 2013; calls by dose curve; tested in A549 cells; note: nearly all actives have a fitted effect of over 35% in size
LASV entry inh – qHTS for Inhibitors of binding or entry into cells for Lassa Virus; Lassa virus pseudotype entry inhibition, cell reporter; Potency, µM (titrated, usually from 37.9 µM), for inactives: at the top dose activity change, negative = inhibition, usual class: inhibitors; 1.2% of 300,000 active; calls by dose curve; tested in HEK293 cells; note: nearly all actives have a fitted effect of over 50% in size
FMDV inh – High Throughput Screening for Foot and Mouth Disease Virus Antivirals | Potency, µM (highest dose often 57.9 µM), for the others: top-dose activity change, negative = inhibition, usual class: inhibitors | FMDV antiviral cell-based qHTS | 1.2% of 410,000 active; calls by dose curve; tested in HEK293T cells; note: read-out not given here; nearly all actives have a fitted effect of over 45% in size
VACV Venus inh – qHTS for Stage-Specific Inhibitors of Vaccinia Orthopoxvirus: Venus Reporter Primary qHTS; Vaccinia virus Venus reporter expression, fluorescence; Potency, µM (titrated, usually from 36.5 µM), for inactives: at the highest dose activity change, negative = inhibition, most hits filed as inhibitors; 0.46% of 330,000 active; AID 720580, 2013; calls by dose curve; tested in A549 cells; note: nearly all actives have a fitted effect of over 30% in size
Sm TGR block – qHTS Assay for the Inhibitors of Schistosoma Mansoni Peroxiredoxins; Potency, µM (highest dose often 114 µM), without a hit: at the top dose activity change, negative = inhibition, most hits filed as inhibitors; AID 485364, 2010; 3% of 360,000 active; purified TGR, DTNB reduction, TNB absorbance 405 nm; active = well fitted inhibition curve with a large enough effect; inconclusive = small, poorly fitted or top-dose-only effect; inactive = no such curve, though single readings can be large or run the other way; note: nearly all actives have a fitted effect of over 60% in size
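First, TGR (20 nM dispensed) and NADPH were mixed with compound. Second, a 15 min room-temperature incubation followed. Third, further NADPH and then DTNB were added to start the reaction. Finally, TNB absorbance was monitored kinetically.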
Marburg entry inh – qHTS for inhibitors of binding or entry into cells for Marburg Virus; Marburg virus pseudotyped entry inhibition, cell reporter; Potency, µM (doses to about 37.8 µM), without a hit: at the highest dose activity change, negative = inhibition, actives largely listed as inhibitors; 1.8% of 300,000 active; calls by dose curve; tested in HEK293 cells
Active calls of the source: *; i = inactive; ? = inconclusive; / = no result given; [ ] = remark or other dose. % is set by controls: 0 for no effect and ±100 for the full control effect; potency is the fitted concentration of half-maximal effect.

SMILES | VACV mCherry inh | LASV entry inh | FMDV inh | VACV Venus inh | Sm TGR block | Marburg entry inh
CCOC(=O)N/N=C(C)/C=C/c1ccco1 | i | ? | 11% | -5% | 32µM* | ?
CCN(CC)CCNC(=O)c1c(C)n(-c2ccccc2)c2cc(Br)c(OC)cc12 | / | 7.3µM* | -20% | / | 5% | ?
O=CNn1cnc2c(oc3nc(-c4ccccc4)cc(-c4ccco4)c32)c1=O | 2% | -1% | -8% | -2% | 40µM* | 12%[46.1 µM]
O=C(CN1CCN(S(=O)(=O)c2ccc(F)cc2)CC1)Nc1ccc(Cl)c(C(F)(F)F)c1 | / | 11µM* | 28µM* | ? | 5% | ?
S=c1nc(-c2csc3c2CCCC3)[nH][nH]1 | / | / | -5% | / | 35µM* | /
CCOc1ccccc1NC(=O)Cn1nc(N2CCN(c3ccccc3)CC2)ccc1=O | -6% | -6%[46.1 µM] | -25% | 1% | 3% | /
O=C(CSc1cn(CCNC(=O)c2c(F)cccc2F)c2ccccc12)Nc1ccc(F)cc1 | -15% | -2%[46.1 µM] | -4% | -10% | 4% | 2%[46.1 µM]
Cn1nnc(NC(=S)NC(=O)c2cccs2)n1 | -1% | -6% | -3% | -8% | ? | ?
O=C(N/N=C(\c1ccccc1)c1cccnc1)c1cc(O)ccc1O | / | / | / | / | 40µM* | /
C[C@@H]1O[C@@H](O[C@H]2C[C@@H](O)[C@]3(CO)[C@H]4[C@H](O)C[C@]5(C)[C@@H](C6COC(=O)C6)CC[C@]5(O)[C@@H]4CC[C@]3(O)C2)[C@H](O)[C@H](O)[C@H]1O (stereo partly drawn) | 1.1µM* | 1.6µM* | ? | 1.1µM* | 1% | ?
CCSc1nc(N)nc2c1ncn2C1OC(CO)C(O)C1O (stereo not drawn) | -12% | 15% | 0% | -8% | / | 21%
CCOC(=O)c1ccc2c(c1)C1C=CCC1C(C(=O)OCC)N2 (stereo not drawn) | i | 12%[46.1 µM] | 6% | -2% | 32µM* | 1%[46.1 µM]
COc1nsnc1NS(=O)(=O)c1ccc(NC(=S)NC(=O)c2ccncc2)cc1 | / | / | 23% | / | 32µM* | /
COc1cc(OC)c2c(-c3cccc(-c4ccc(CO)cc4)c3)cc(=O)oc2c1 | ? | / | ? | 10µM* | / | /
CCOc1ccc(C(=O)NCC(c2ccco2)S(=O)(=O)c2ccc(C)cc2)cc1 (stereo not drawn) | -3% | 8%[46.1 µM] | 28% | -9% | ? | /
c1cncc(OC2CCN(Cc3ccc4c(c3)CN(Cc3ccc5c(c3)CCO5)CCO4)CC2)c1 | -19% | / | -25% | -4% | / | /
COc1cccc(Nc2ncc(C#N)c(N)n2)c1 | -7% | -10%[46.1 µM] | 27% | ? | 16% | ?
COc1ccc(OC)c(NC(=O)c2cc(OC(C)=O)cc(C(=O)Nc3cc(OC)ccc3OC)c2)c1 | / | / | 28µM* | / | -14% | /
COc1ccc(CN2CCN(C3CCSCC3)CC2CCO)c(C)c1C (stereo not drawn) | -17% | 1%[46.1 µM] | -12% | -14% | 35µM* | ?
COc1ccc(NS(=O)(=O)c2ccc(C)c(C(=O)N(C)Cc3ccc(C)cc3)c2)cc1 | ? | 11µM* | 1% | -18% | -20% | ?
CCCS(=O)(=O)Nc1cc(-c2cn3cccc(C)c3n2)ccc1C | -20% | 12%[46.1 µM] | 0% | -16% | 1% | 18%[46.1 µM]
c1csc(C2Nc3cccc4cccc(c34)N2)c1 | -5% | -2% | 2% | 11% | 22µM* | -5%
CCCC(O)(c1ccc(OC)cc1)C(CN1CCOCC1)c1ccc(Cl)cc1 (stereo not drawn) | / | / | -27% | / | -31% | /
Cc1ccc(/C=C/C(=O)NCc2cccs2)cc1 | -10% | 2µM* | 44% | -5% | 3% | -2%
O=C(NN1C(=O)C2C3C=CC(O3)C2C1=O)c1cccc(Br)c1 (stereo not drawn) | -16% | -8% | 5% | -12% | 22µM* | 8%[46.1 µM]
SMILES | VACV mCherry inh | LASV entry inh | FMDV inh | VACV Venus inh | Sm TGR block | Marburg entry inh
Nc1c(N(Cc2ccco2)C(=O)c2ccc(Br)cc2)c(=O)[nH]c(=O)n1Cc1ccccc1 | / | / | 14% | / | 35µM* | /
O=C(O)C1CSC(c2coc3ccccc3c2=O)N1 (stereo not drawn) | -12% | 14% | -12% | -2% | 2.5µM* | -6%
COC(=O)CC1c2ccccc2C=C(C=Cc2ccc3c(c2)OCO3)N1C(=O)OC (stereo not drawn) | / | ? | / | / | / | -18%[14.2 µM]
O=C(CCS(=O)(=O)c1nc(-c2ccc3c(c2)OCO3)cc(C(F)(F)F)n1)Nc1ccccc1C(F)(F)F | i | 23%[46.1 µM] | -14% | -12% | -27% | -29%[46.1 µM]
CCOC(=O)CSc1nc2sc3c(c2c(=O)n1Cc1ccccc1)CC(C)CC3 (stereo not drawn) | -14% | 3%[46.1 µM] | -11% | -12% | 0% | /
Cc1ccc(CNC(=O)c2cn(C3CCCC3)c(=O)c3c2c2ccccc2n3C)o1 | / | / | / | / | 8.9µM* | 4%
Cc1ccsc1-c1nc(CN2CCN(C)C(=O)[C@@H]2C)c(C)o1 | -4% | 6%[46.1 µM] | -3% | -15% | 32µM* | -15%[46.1 µM]
Cc1ccc(CN2C(=O)c3ccccc3C2C(=O)NC2CCCCCC2)cc1 (stereo not drawn) | -2% | ? | -8% | 7% | 9% | 0%[46.1 µM]
CCOC(=O)C1=C(C)NC(=O)NC1c1ccc(C)o1 (stereo not drawn) | i | / | -2% | -18% | -17% | /
Cc1cccnc1NC(=O)c1ccc(Br)o1 | -8% | 7% | -12% | 0% | -9% | ?
Cc1ccc(C2/C(=C(\O)c3c(C)nc4ccccn34)C(=O)C(=O)N2CCN(C)C)o1 (stereo not drawn) | -10% | ? | -4% | -22% | 32µM* | ?
Clc1ccc(-n2c(Cc3ccccc3)nnc2SCc2nc(-c3cccs3)no2)cc1 | -4% | ? | -18% | -6% | 2% | -28%[46.1 µM]
Cc1c(C(=O)Nc2ccc(F)c(F)c2)oc2ccc(S(=O)(=O)N3CCCCC3)cc12 | ? | 16%[46.1 µM] | 14µM* | ? | 7% | ?
COc1ccc(Cc2c(C)nn(-c3nc(C)c(C(=O)Nc4cccc(C(C)=O)c4)s3)c2C)cc1 | -8% | 6%[46.1 µM] | ? | ? | -1% | 9%[46.1 µM]
CC(=O)C1=C(C)OC(N)=C(C#N)C1c1ccco1 (stereo not drawn) | 3% | 7% | -4% | 4% | 13µM* | -5%
COc1cccc(C(=O)N(Cc2ccco2)c2c(N)n(Cc3ccccc3)c(=O)[nH]c2=O)c1 | / | / | -17% | / | 45µM* | /
Cn1cc(CN2CCN(Cc3ccccc3)CC2)c(-c2cccc(Cl)c2)n1 | / | / | ? | / | 32µM* | /
Cc1c(Br)c(O)c(Br)c2sc(=O)oc12 | / | / | -21% | / | 2.8µM* | /
CC(C)c1ccc(NC(=O)Nc2nc(C(N)COCc3ccccc3)cs2)cc1 (stereo not drawn) | ? | / | 0% | 11µM* | / | /
CCN1CCc2c(sc(NC(=O)c3ccc(S(=O)(=O)N4CCOCC4)cc3)c2C(=O)OC)C1 | ? | ? | -2% | -29% | 4% | 10µM*
CCOc1ccc2oc(=O)cc(CN3CCN(C(=O)c4ccc(Cl)cc4)CC3)c2c1 | -14% | 10%[46.1 µM] | -21% | -21% | -7% | 6%[46.1 µM]
CS(=O)(=O)Nc1ccc(C2=NN(C(=O)C3CCCCC3)C(c3cccs3)C2)cc1 (stereo not drawn) | -21% | ? | 20µM* | ? | -1% | ?
